Pf growth 48h: inhibits P. falciparum growth in the first generation, 48 h | P. falciparum luciferase growth in erythrocytes, 48 h | Potency, µM (highest dose often 28.7 µM), for inactives: at the top dose activity change, negative = inhibition, usual class: inhibitors | hit rate 5.9% among 310,000 | AID 504832; also: potency is read from the fitted curve at half-maximal effect
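In quantitative HTS format, infected erythrocytes bearing luciferase-reporter parasites were treated for a single generation at 37 C. Luminescence after adding detection reagent served as the growth measure.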
FBPA Giardia inh: blocks Giardia fructose-bisphosphate aldolase activity; purified Giardia FBPA; hit rate 0.71% among 290,000; Potency, µM (titrated, usually from 59.6 µM), inactives show at the highest dose activity, negative = inhibition, hits mostly inhibitors; A8B2U2; also: potency is read from the fitted curve at half-maximal effect; nearly all actives have a fitted effect of over 55% in size
Target sequence (A8B2U2 whole entry, looked up): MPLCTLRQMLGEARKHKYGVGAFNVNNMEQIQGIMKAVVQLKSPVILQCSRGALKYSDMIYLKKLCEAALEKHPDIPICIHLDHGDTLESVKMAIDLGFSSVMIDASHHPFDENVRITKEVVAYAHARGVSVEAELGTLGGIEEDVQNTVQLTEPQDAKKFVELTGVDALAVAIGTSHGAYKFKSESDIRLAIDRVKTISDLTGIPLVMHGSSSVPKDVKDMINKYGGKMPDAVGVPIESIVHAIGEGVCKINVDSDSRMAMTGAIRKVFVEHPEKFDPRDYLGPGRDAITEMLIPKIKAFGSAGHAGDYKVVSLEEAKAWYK
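40 nM FBPA preincubated 10 min at RT with compound (up to 57.5 uM final), then substrate plus GAPDH/TPI/NAD/arsenate coupling and diaphorase/resazurin added. Fluorescence read after 20 min at RT, 525/598 nm.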
HCMV antiviral: human cytomegalovirus inhibition; HFF cells, HCMV-luciferase reporter, 72 h; active compounds read low; activity change, negative = inhibition, % at 57.5 µM; hit rate 4.5% among 410,000; in the data active = activity change below about -60%; inconclusive = no clear call, values can overlap the other calls; inactive = above about -39%
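HFF cells seeded 16 h at 37C, treated with compounds, infected with luciferase-reporter HCMV at MOI 1 PFU/cell; luciferase read at 72 h post infection, normalized to buffer-only and Salinomycin controls.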
Pf growth 96h: P. falciparum growth inhibition at 96 hour, primary screen for plastid delayed-death inhibitors | P. falciparum luciferase reporter growth, 96 h | Potency, µM (doses to about 28.7 µM), inactives show at the top dose activity change, negative = inhibition, usual class: inhibitors | hit rate 6.9% among 320,000; also: potency is read from the fitted curve at half-maximal effect
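P. falciparum expressing integrated firefly luciferase grown in erythrocytes (2% hematocrit, 0.05% parasitemia final) with compounds for 96 hours at 37 C, 5% CO2. Growth inhibition read as loss of luminescence after adding luciferase detection reagent.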
Sm TGR inh: S. mansoni TGR enzyme inhibition; Potency, µM (doses to about 114 µM), for the others: at the highest dose activity change, negative = inhibition, actives largely listed as inhibitors; purified TGR, DTNB reduction, TNB absorbance 405 nm; hit rate 3% among 360,000; Q962Y6; AID 485364; also: potency is read from the fitted curve at half-maximal effect; nearly all actives have a fitted effect of over 60% in size
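TGR 20 nM + NADPH 100 uM (dispensed conc.), cpd preinc 15 min RT; start with NADPH (500 uM addition) then DTNB (15 mM addition). Kinetic TNB absorbance, 405 nm filter. Four-parameter Hill fit across titration.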
Numbers without * were called inactive; ? = inconclusive; nt = no result shown; [ ] = remark or other dose. In the library only some 14% were active in any assay of this set; here they are far more common. Unless noted, calls follow the shape of the dose curve; as a rule, active = well fitted curve in the direction sought with a large enough effect; inconclusive = small, poorly fitted or top-dose-only effect, or another doubt; inactive = no such curve, though single readings can be large; an effect the other way counts as inactive or inconclusive. % is scaled to controls: 0 for no effect and ±100 for the full control effect.

SMILES	Pf growth 48h	FBPA Giardia inh	HCMV antiviral	Pf growth 96h	Sm TGR inh
Cn1c(=O)c2c(ncn2CC(=O)Nc2nc(-c3ccccc3Cl)cs2)n(C)c1=O	7%	0%	-60*	-11%	5%
O=C(COC(=O)c1cccc(NC(=O)c2ccc(Br)cc2)c1)c1ccc(Cl)cc1	nt	nt	29	nt	-2%
C[C@H]1[C@H](C)CC[C@]2(C)CC[C@]3(C)C(=CC[C@@H]4[C@@]5(C)CC[C@@H](O)[C@](C)(C(=O)O)[C@@H]5CC[C@]43C)[C@H]12	?	17%	nt	13µM*	22%
COc1ccc(C2COc3cc(O)ccc3C2)c(OC)c1O (centres undefined)	nt	nt	20	nt	nt
O=C1/C(=C/Nc2ccc3c(c2)OCO3)CCc2ccccc21	nt	14µM*	-62*	-97%	?
Cc1nc(N2CCCCC2)c2sc(=S)n(C)c2n1	4%	4%	-13	?	4%
COc1ccc2nc(NC(=O)CCc3cc(OC)c(OC)c(OC)c3)sc2c1	?	-8%	76	9.3µM*	2%
CCOC(=O)c1ccc(NC(=O)c2oc3c(c2C)-c2nn(Cc4ccccc4Cl)cc2CC3)cc1	nt	nt	70	nt	-1%
C=CCOc1ccc(C2C(C#N)=C(N)N(N(C)C)C3=C2C(=O)CCC3)cc1 (centres undefined)	?	-20%	-17	31%	-13%
CCN(CC)CCOC(=O)c1ccc(N/C=C(/C#N)c2nc(-c3ccc(OC)cc3)cs2)cc1	?	-6%	-77*	?	-17%
CC(C)(C)C(=O)Nc1ccc(-c2nc3ccccc3c(=O)o2)cc1	32%	-1%	-64*	7%	0%
CC[C@@]1(C(=O)OC)N[C@H](CN(C)S(=O)(=O)c2ccc(-c3ccccc3)cc2)[C@@H]2C(=O)N(Cc3ccccc3)C(=O)[C@@H]21	nt	nt	-2	nt	nt
O[C@@H]1CN(Cc2cccs2)[C@@H](c2ccccc2)C[C@H]1n1cc(C2CC2)nn1	nt	nt	34	nt	nt
Cc1ccc(NC(=O)Nc2cccc([N+](=O)[O-])c2)cc1F	12%	-1%	-100*	?	-8%
COC(=O)c1cc(CSc2nc3ccccc3c(=O)n2C)oc1C	?	nt	-74*	-12%	1%
Cc1cccc(NS(=O)(=O)c2ccc3[nH]c4c(c3c2)CCCCCC4)c1	nt	nt	-103*	nt	8%
CCc1ccc(NC(=O)CSc2ccc(-c3ccco3)nn2)cc1	2%	-1%	14	32%	20µM*
CC(=O)c1ccc(N2CCN(C(=O)c3cccc(Oc4ccccc4)c3)CC2)cc1	-28%	4%	-1	?	0%
COc1ccc(C(=O)C2CCCN(Cc3cccn3-c3ccc(Cl)cn3)C2)c(OC)c1 (centres undefined)	4.1µM*	19%	?	15%	0%[57.1 µM]
Cc1ccc(C)c(-n2nnnc2Sc2nnnn2-c2ccccc2)c1	nt	0%	-97*	-4%	-2%[11.4 µM]
COc1cccc(C(=O)C2CCCN(C(=O)CCc3scnc3C)C2)c1 (centres undefined)	-16%	6%	5	?	0%
Cc1nc2ccc(NS(=O)(=O)c3ccc4c(c3)OCCO4)cc2s1	-17%	2%	-33	nt	1%
COc1ccc(-c2nnc3n(CCc4ccccc4)c(=O)c4ccccc4n23)c(OC)c1	13µM*	-1%	72	4.7µM*	-3%
CCOc1ccccc1C(=O)Nc1cccc2ccc(C)nc12	nt	nt	-23	nt	7%
O=C(c1ccc2c(c1)N(Cc1ccccc1)CCS2)N1CCCCC1	?	14%	?	0.74µM*	-12%
Cc1csc(CN(C)C(=O)CC2C(=O)NCCN2Cc2ccc(-c3ccccc3)cc2)n1 (centres undefined)	19%	3%	-29	13%	11%
CCn1cnc2cc(NS(=O)(=O)c3ccc(OC)c(OC)c3)ccc21	-2%	6%	85	1%	2%
COc1ccc(-c2cc(C(F)(F)F)n3nc(C(=O)NCc4ccco4)cc3n2)cc1	9.3µM*	-1%	-35	?	?
COc1ccc([C@@H]2[C@H](C(=O)N3CCOCC3)CC(=O)N2C(=O)/C=C/c2ccccc2)cc1	nt	nt	-21	nt	nt
O=c1c2ccccc2nc(-c2ccco2)n1-c1ccncc1	15%	2%	-24	?	?

Assay outcomes deposited in PubChem by National Center for Advancing Translational Sciences (NCATS).
